Sampled rows, rich in hits. Any-hit rate of the full collection: about 2.5%.
UBC13 polyUb: inhibitors of human UBC13 polyubiquitin chain formation | P61088 | TR-FRET | inhibition, % at 20 µM | 330,000 tested, 0.47% active | AID 485273; in the data active means inhibition above about 45%, passing the limit was not always enough
Target sequence (P61088 whole entry, looked up): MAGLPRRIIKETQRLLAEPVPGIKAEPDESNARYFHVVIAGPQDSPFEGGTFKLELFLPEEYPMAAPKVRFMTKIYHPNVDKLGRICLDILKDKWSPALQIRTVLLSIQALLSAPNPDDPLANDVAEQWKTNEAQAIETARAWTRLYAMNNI
MEKK2 mut-MEK5: signal of MEK5 binding to mutant human MEKK2 PB1 domain | bead flow cytometry, Alexa488-MEK5 binding to MEKK2 mutant | percent response, % at 10 µM | 290,000 tested, 0.35% active; in the data active means percent response above about 24%, passing the limit was not always enough
MEKK2wt PB1 HTS: raises or lowers MEK5 binding to wildtype human MEKK2 PB1 domain; Q9Y2U5; bead flow cytometry, Alexa488-MEK5 binding to MEKK2 WT; actives lie on both sides; binding response (% of control), % at 10 µM; 290,000 tested, 1.1% active; AID 1531; in the data active means binding response below about 67% or above about 130%
Rce1 inhib: inhibitors of yeast Ras-converting enzyme. Q03530. yeast membranes, quenched prenylated peptide cleavage fluorescence. calls only. 290,000 tested, 0.27% active. AID 2563;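 active means fall in fluorescence gain of 50% or more versus controls, with final raw signal at or below 3038400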;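 further: plate controls were neutral control wells for no effect and wells lacking membranes for full effect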
Target sequence (Q03530 whole entry, looked up): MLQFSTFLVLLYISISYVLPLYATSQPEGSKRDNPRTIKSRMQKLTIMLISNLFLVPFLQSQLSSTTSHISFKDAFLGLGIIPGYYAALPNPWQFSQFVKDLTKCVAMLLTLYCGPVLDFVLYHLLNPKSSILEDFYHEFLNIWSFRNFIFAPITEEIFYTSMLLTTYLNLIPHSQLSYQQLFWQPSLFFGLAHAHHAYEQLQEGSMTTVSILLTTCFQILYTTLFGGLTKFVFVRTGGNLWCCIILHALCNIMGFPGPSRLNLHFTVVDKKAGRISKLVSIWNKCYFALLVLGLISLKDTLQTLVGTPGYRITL
MEKK3 PB1 HTS: modulators (inhibitors or enhancers) of MEK5 binding to human MEKK3 PB1 domain | bead-based flow cytometry, Alexa488-MEK5 binding to MEKK3; actives lie on both sides; 0 = blocked by unlabeled MEK5, 100 = vehicle | AID 1529 | Q99759 | binding response (% of control), % at 10 µM | 290,000 tested, 1.4% active;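 active means binding response more than 3 SD above or below the average of its plate-row segment, actives on both sides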;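 further: Alexa488 bead fluorescence after subtracting the streptavidin-only scavenger bead signal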
MEKK2wt confirm: raises or lowers MEK5 binding to wildtype human MEKK2, retest. shares compounds with MEKK3 PB1 HTS. AID 1892. binding response (% of control), % at 10 µM. bead flow cytometry, Alexa488-MEK5 binding to MEKK2 WT; actives lie on both sides. 5,900 tested, 2.4% active; in the data active means binding response below about 16% or above about 210%; inactive means in between
MEKK2mut confirm: signal of MEK5 binding to mutant human MEKK2, retest | percent response, % at 10 µM | shares compounds with MEKK3 PB1 HTS | bead flow cytometry, Alexa488-MEK5 binding to MEKK2 mutant | 5,900 tested, 2% active; in the data active means percent response mostly above about 71%, no sharp cut-off; inactive means mostly below about 38%;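 further: higher means compound restores mutant binding toward wildtype level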
MEKK3 confirm: confirmation of inhibitors of MEK5 binding to human MEKK3; shares compounds with MEKK3 PB1 HTS; bead flow cytometry, Alexa488-MEK5 binding to MEKK3; hits give low values; binding response (% of control), % at 10 µM; 5,900 tested, 1.8% active; AID 1894;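 active means binding response below 72% of control, or above a set upper limit, though filed actives all read lower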;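 further: 100% = DMSO only wells and 0% = binding blocked by excess unlabeled MEK5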
* marks the source's active call; other numbers are inactive results; i = inactive; x = not tested or not shown; [ ] = another dose, or the depositor's remark.

SMILES	UBC13 polyUb	MEKK2 mut-MEK5	MEKK2wt PB1 HTS	Rce1 inhib	MEKK3 PB1 HTS	MEKK2wt confirm	MEKK2mut confirm	MEKK3 confirm
CSCC[C@H](NC(=O)C1CCC(CNC(=O)[C@@H]2CCCN2C(=O)OC(C)(C)C)CC1)C(=O)O (stereo partly specified)	1.6	6.0	97.0	i	96.0	x	x	x
CC12CCC(C(=O)Nc3ccccc3Cl)(C(Br)C1=O)C2(C)C (stereo unspecified)	0.1	-2.0	97.0	i	93.0	x	x	x
COc1ccc(OCCC(=O)N2CCN(C)CC2)cc1	4.9	25.0*	113.0	i	114.0	103.0	0.0	102.0
CC1=CC(C)(C)N2C(=O)C3(N=C(N)NC(Nc4ccccc4)=N3)c3cc(C)cc1c32 (stereo unspecified)	31.3	33.0*	154.0*	i	121.0	137.0	14.0	102.0
COc1ccc(C(=O)NC2CCc3ccccc32)cc1OC1CCN(C(C)=O)CC1 (stereo unspecified)	-1.8	-2.0	100.0	i	95.0	x	x	x
COc1ccccc1C(c1nnnn1Cc1ccco1)N1CCN(c2cccc(C)c2C)CC1 (stereo unspecified)	-12.3	-1.0	96.0	i	49.0*[inhibitor]	99.0	0.0	104.0
COC(=O)c1cc(OC)c(OC)cc1NC(=O)CN1CCCCC1	1.4	-26.0	-4.0*[inhibitor]	i	-1.0*[inhibitor]	92.0	-10.0	88.0
CCOc1ccc(OCCN2CCCCC2)cc1	-6.4	-3.0	92.0	i	93.0	x	x	x
O=C(OCC(=O)N1CCN(Cc2ccccc2)CC1)c1ccc(Cl)cc1	-12.1	-42.0	6.0*[inhibitor]	i	4.0*[inhibitor]	99.0	-3.0	98.0
COc1ccc2cc1Oc1ccc(cc1)CC1c3c(cc(OC)c4c3Oc3cc5c(cc3O4)CCNC5C2)CCN1C (stereo unspecified)	110.1*	30.0*	186.0*	i	75.0	174.0	50.0	107.0
O=C(Nc1ccccc1)c1ccc(NCc2cccnc2)c(S(=O)(=O)N2CCOCC2)c1	-2.2	7.0	129.0	x	123.0*	100.0	-4.0	97.0
Cc1cc(C(=O)Nc2ccc(N3CCCC3)c(Cl)c2)ccc1[N+](=O)[O-]	-14.6	2.0	130.0	i	135.0*	110.0	-2.0	103.0
O=C(O)CC(NC(=O)c1cccc([N+](=O)[O-])c1)c1ccc2c(c1)OCO2 (stereo unspecified)	5.1	-3.0	101.0	i	102.0	x	x	x
CC(C)(C)n1cnc2cc(NCc3ccc(Br)cc3)ccc21	16.8	20.0	137.0*	i	112.0	145.0	35.0	105.0
CCOc1ccccc1CNC(=O)C1CCN(c2nn3c(=O)cc(C)nc3s2)CC1	-2.3	0.0	99.0	i	100.0	x	x	x
CCOC(=O)Cc1csc(NC(=O)/C=C/c2cccc(Br)c2)n1	-7.1	-17.0	47.0*[inhibitor]	i	44.0*[inhibitor]	101.0	-3.0	101.0
O=C(O)CCN1C(=O)c2ccc(NC(=O)Cc3ccc(Cl)cc3)cc2C1=O	5.2	11.0	102.0	i	100.0	x	x	x
Cc1cc(NC(=O)CCSc2ccccc2)no1	9.0	-9.0	82.0	i	87.0	x	x	x
COC(=O)C1=C(C)N(Cc2ccccc2)C(=NCc2cc(OC)c(OC)c(OC)c2)N[C@H]1c1ccccc1	32.3	6.0	120.0	i	112.0	x	x	x
C=C(C)C1CC=C(CN2CCC(O)CC2)CC1 (stereo unspecified)	-0.3	-1.0	99.0	i	98.0	x	x	x
CCOC(=O)c1ccc(NC(=S)NC2CCCC2)cc1	1.1	-1.0	95.0	i	65.0*[inhibitor]	99.0	-2.0	99.0
Cc1ccc(CSc2nc3ccsc3c(=O)n2Cc2ccccn2)cc1	5.5	1.0	101.0	i	139.0*	100.0	-2.0	101.0
Cc1cc(C)c2c(NC(=S)NC(=O)c3ccccc3)n[nH]c2n1	-10.2	-18.0	51.0	i	42.0*[inhibitor]	101.0	8.0	104.0

Assay outcomes from PubChem BioAssay.
